Screening results: PubChem BioAssay, National Center for Advancing Translational Sciences (NCATS)
IMPase inh – cell-permeable inhibitors of inositol monophosphatase (IMPase) | P97697 | 120,000 tested, under 10 active | inhibition (IP1 accumulation), % at 46.1 µM | AID 901 | CHO-M1 cells, IP1 accumulation, HTRF TR-FRET ratio; active = well fitted curve in the direction sought with a large enough effect in the signal ratio, not every such curve was filed as active; inconclusive = small, poorly fitted or top-dose-only effect, or a change in a side signal; inactive = no such curve, though single readings can be large or run the other way; the % refers to the signal ratio;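 note: cells stimulated with carbachol in lithium chloride buffer; higher means more IMPase inhibition seen as more IP1 and lower FRET ratio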
Target sequence (P97697 whole entry, looked up): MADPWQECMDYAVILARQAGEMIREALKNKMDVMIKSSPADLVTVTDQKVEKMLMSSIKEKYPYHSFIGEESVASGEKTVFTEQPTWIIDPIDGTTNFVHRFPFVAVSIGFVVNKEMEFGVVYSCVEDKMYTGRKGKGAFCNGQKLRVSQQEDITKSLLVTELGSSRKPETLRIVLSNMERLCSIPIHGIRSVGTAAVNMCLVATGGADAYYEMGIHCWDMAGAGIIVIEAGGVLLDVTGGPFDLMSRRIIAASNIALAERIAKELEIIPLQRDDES
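Cellular IMPase inhibition is scored as a rise in cytosolic IP1, detected by competitive TR-FRET between d2-labelled IP1 and a europium anti-IP1 antibody. M1-expressing CHO cells were stimulated with carbachol for 30 min at 37C, with lithium (50 mM LiCl) present in the buffer.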
LMNA splice mod – LMNA splicing modulation; HeLa LMNA splicing GFP/RFP minigene ratio, 48 h; Potency, µM (series often up to 46.1 µM), most hits filed as inhibitors; actives 0.01% (n = 200,000); AID 1487; active = well fitted inhibition curve with a large enough effect in the signal ratio, with a control signal flat, not every such curve was filed as active; inconclusive = small, poorly fitted or top-dose-only effect, or effect the other way, or a change in a side signal; the % refers to the signal ratio
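S3 HeLa cells stably expressing lamin A-EGFP splicing minigene plus DsRed2, 600 cells/well, 48 h compound exposure at 37C. Laser-scanning cytometry; analysed as GFP (500-530 nm)/RFP (575-640 nm) total intensity ratio; 0.5% DMSO vehicle.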
PNC inhibitor – blocks assembly of the perinucleolar compartment. PC3M PTB-GFP, PNC prevalence imaging, 16 h; stronger effect = lower value. activity change (PNC), negative = inhibition, % at 10 µM. actives 3.1% (n = 140,000). AID 2417;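 active = readout at or below -70, meaning at least 70% loss of cells showing the perinucleolar compartment, a nuclear body marking cancer cells; inconclusive = readout between -30 and a set limit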
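Read-out is percentage of cells bearing a perinucleolar compartment, from automated 20x imaging of fixed, Hoechst-stained PC3M PTB-GFP cells. Cells were seeded 4 h, then exposed 16 h to compound (23 nl of library stock) in duplicate plates.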
Hits are given with their value; . = inactive; ? = inconclusive; / = no result given; ! = not confirmed by another sample; [ ] = another dose, or the depositor's remark. The entries come from a sample that favours hits as a whole.

SMILES	IMPase inh	LMNA splice mod	PNC inhibitor
CNS(=O)(=O)c1cccc(C(=O)Nc2cccc(Cl)c2)c1	.	?	-94
O=C(Nc1ccn(Cc2ccc(Cl)cc2)n1)c1ccc2c(c1)OCO2	.	?	-82
O=C1C2CCCN2C(c2ccc(F)cc2)N1c1ccc(Cl)cc1 (stereo not given)	.	?	-98
CC1CCN(CC(=O)Nc2sc3c(c2C#N)CCC3)CC1	.	.	.
Cc1[nH]c2ccccc2c1SCC(=O)NNC(=O)Nc1ccc(OC(F)(F)F)cc1	/	.	/
COC(=O)Oc1ccc(/C=N/NC(=O)CSCc2ccccc2Br)cc1OC	.	.	?
Cc1cc(Cl)c(S(=O)(=O)NC2CCCCC2)cc1OCC(=O)Nc1nncs1	.	?	-119
Cc1cccc2sc(NC(=O)C3CCCO3)nc12 (stereo not given)	.	.	-100
COCCOC(=O)C1=C(C)OC(N)=C(C#N)C1c1ccco1 (stereo not given)	.	.	-100
CC(=O)c1ccc(NC(=O)CSc2nccn2Cc2ccc3c(c2)OCO3)cc1	/	.	/
CCC(=C(CC)c1ccc(O)cc1)c1ccc(O)cc1	.	?	/
CCCS(=O)(=O)N1CC(=O)N(c2ccccc2C)C(C)(C(=O)NC2CCCC2)C1 (stereo not given)	/	.	/
O=C(Nc1cccs1)Nc1ccccc1Cl	.	.	-82.3
O=C(c1cccnc1)N1CCCc2ccccc21	.	.	.
Cn1c(=O)n(Cc2ccccc2)c(=O)c2c1nc1n2CCN1c1ccccc1	/	.	/
O=C(CSc1nnc(-c2ccncc2)o1)Nc1ccccc1Cl	.	.	-90
CN(C)C(=O)N1CCCC(C(=O)NCCc2ccccc2)C1 (stereo not given)	.	.	.
COc1cccc(-c2nc(SCC(=O)Nc3ccc4c(c3)OCCO4)c(-c3ccc(C)cc3)[nH]2)c1	.	/	/
COc1cc(N2CCCC2)c(OC)cc1/C=C(/C#N)c1cccc(F)c1	.	.	-89
CCNc1nc(Oc2ccc(=O)n(-c3ccccc3)n2)nc(N(C)C)n1	.	.	.
O=C(Cn1c(=O)n(CCCS(=O)(=O)C2CCCCC2)c(=O)c2ccccc21)Nc1ccccc1C(F)(F)F	.	/	/
COc1ccc(OC)c(CNC(=O)c2c(C)oc3ncn(C)c(=O)c23)c1	/	.	/
Cc1sc2c(=O)n3c(nc2c1C(=O)NCCCN1CCOCC1)CCCCC3	.	.	.
CCCNC(=O)c1cnc2sc(N3CCCCCC3)nn2c1=O	/	.	/
COc1ccc(OC)c(/C=N\NC(=O)c2ccc(=O)n(C)c2)c1	.	.	.
SMILES	IMPase inh	LMNA splice mod	PNC inhibitor
COc1ccc(C(=O)Nc2cc(OC)ccc2OC)cc1	.	.	.
CCN(c1cccc(C)c1)S(=O)(=O)c1ccc2[nH]cc(C(=O)NCCCOC)c(=O)c2c1	/	.	/
COc1ccc(NC(=O)CCn2cnnn2)cc1	/	.	/
N#Cc1cn(CC(=O)N2CCCc3ccccc32)c2ccccc12	.	.	.
COc1cc(/C=c2\s/c(=C(/C#N)C(=O)N3CCCC3)n(-c3ccccc3)c2=O)ccc1O	.	.	?
CCCSc1nc2sc3c(c2c(=O)n1-c1ccccc1)CCC(C)C3 (stereo not given)	.	/	/
O=C(Cn1ccn(-c2ccc(F)c(F)c2)c(=O)c1=O)NCc1ccccc1	/	.	/
Cc1ccc(-c2cn3cccnc3n2)cc1NC(=O)c1c(-c2ccccc2Cl)noc1C	.	.	?
Nn1c(-c2ccco2)n[nH]c1=S	.	.	.
CCOc1ccc(-n2c(=S)sc3c(=O)[nH]c(SCC(=O)NC(C)CC)nc32)cc1 (stereo not given)	.	.	-83
CCCn1c(N)c(C(=O)CSc2nnc(Cc3ccccc3)o2)c(=O)n(C)c1=O	.	?	-100
NC(=O)N1OCC2COc3ccc4ccccc4c3C21 (stereo not given)	.	.	.
CC(c1nnnn1C1CCCCC1)N(Cc1ccccc1)Cc1cccnc1 (stereo not given)	.	.	-100
COc1ccc(CN(C(C)=O)c2cccc(C)c2C)cc1	.	?	-107.1
N[C@@H](CO)C(=O)O	.	/	/
Cn1c(N2CCOCC2)c(/C=N/OC(=O)c2ccc(F)cc2)c2ccccc21	.	?	-99
O=C(Nc1sc2c(c1-c1nc3ccccc3[nH]1)CCCC2)C1CCCC1	.	.	?
COCCn1c(SCC(=O)N2CCCCC2)nc2cccnc21	.	.	-83
CCn1cc(CNC(=O)c2cccc([N+](=O)[O-])c2)cn1	/	.	.
COCCn1c(-c2ccccc2)nc2ccccc21	/	.	-113
CC1(C)C(=O)C2(CCCCC2)C(=O)OC1c1cccn1-c1ccc([N+](=O)[O-])cc1 (stereo not given)	.	.	-87.3
CCC1CCCCN1Cc1nc2c(c(=O)n(C)c(=O)n2C)n1CCC(C)C (stereo not given)	.	.	.
NS(=O)(=O)c1ccc(NC(=O)Cc2c(F)cccc2Cl)cc1	/	.	/
